Most compounds without a hit are left out; they make up all but 9.9% or so of the library.
JMJD2E inh: JMJD2E (human) inhibition; B2RXH2; JMJD2E catalytic domain, FDH-coupled NADH fluorescence (FDH is formaldehyde dehydrogenase); Potency, µM (highest dose often 57.1 µM), for the others: at the top dose activity change, negative = inhibition, most hits filed as inhibitors; hit rate 1.6% among 230,000; AID 2147; active = well fitted inhibition curve with a large enough effect, not every such curve was filed as active; inconclusive = small, poorly fitted or top-dose-only effect, or another doubt; inactive = no such curve, though single readings can be large or run the other way;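 also: 0% = wells with enzyme and -100% = buffer wells without enzyme; nearly all actives have a fitted effect of over 50% in size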
Target sequence (B2RXH2 1-337 limits assumed): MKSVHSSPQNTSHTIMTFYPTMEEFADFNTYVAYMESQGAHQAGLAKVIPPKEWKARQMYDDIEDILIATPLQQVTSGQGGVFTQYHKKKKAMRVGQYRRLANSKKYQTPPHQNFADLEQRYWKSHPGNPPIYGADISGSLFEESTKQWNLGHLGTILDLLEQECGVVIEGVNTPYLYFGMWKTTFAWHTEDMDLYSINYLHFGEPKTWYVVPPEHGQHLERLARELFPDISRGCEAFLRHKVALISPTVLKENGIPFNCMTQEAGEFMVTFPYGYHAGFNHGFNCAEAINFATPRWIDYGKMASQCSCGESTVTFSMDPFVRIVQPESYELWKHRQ
ALDH1A1 block: blocks purified human ALDH1A1 activity. Purified ALDH1A1, NADH fluorescence, propionaldehyde substrate. Potency, µM (top dose mostly 75.3 µM), without a hit: at the top dose activity, negative = inhibition, most hits filed as inhibitors. hit rate 7.3% among 220,000. AID 1030; active = well fitted inhibition curve with a large enough effect, not every such curve was filed as active; inconclusive = small, poorly fitted or top-dose-only effect, or another doubt; inactive = no such curve, though single readings can be large or run the other way;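 also: plate controls were no enzyme wells and a reference inhibitor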
Tau fluor cs: counter-screen for tau fibril formation inhibitors; tau K18 P301L Alexa594 fluorescence, heparin fibrillization; Potency, µM (titrated, usually from 57.7 µM), without a hit: at the highest dose activity change, negative = decrease; hit rate 0.93% among 280,000; AID 1463; also: nearly all actives have a fitted effect of over 55% in size
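Human tau K18 P301L (15 uM unlabeled, 0.24 uM Alexa 594-labeled) in 100 mM sodium acetate pH 7 with 20 uM heparin, 6 hr at 37 C. ThT 30 uM added, 1 hr ambient; Alexa 594 FP and total fluorescence read at 555/632 nm.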
Tau FP inhib: inhibitors of human tau fibril formation | Potency, µM (doses to about 57.7 µM), inactives show top-dose activity, negative = inhibition, hits mostly inhibitors | P10636 | K18 P301L tau heparin fibrillization, Alexa594 FP, 6 h | AID 1468 | hit rate 0.39% among 280,000; also: nearly all actives have a fitted effect of over 55% in size
Target sequence (P10636 561-689 P618L limits assumed): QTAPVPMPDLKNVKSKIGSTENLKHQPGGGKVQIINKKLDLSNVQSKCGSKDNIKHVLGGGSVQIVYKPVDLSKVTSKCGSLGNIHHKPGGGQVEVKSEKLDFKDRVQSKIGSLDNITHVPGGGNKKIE
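Quantitative HTS format: compounds meet 15 uM recombinant K18 P301L tau and Alexa 594-tau tracer in 100 mM sodium acetate pH 7; 20 uM heparin triggers fibrillization at 37 C over 6 hr; FP gives the signal.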
Tau fibril ThT: tau fibrillization inhibition (ThT binding); P10636; recombinant tau K18 P301L, heparin-induced fibrillization, ThT fluorescence; Potency, µM (doses to about 57.4 µM), for the others: at the highest dose activity, negative = inhibition, actives largely listed as inhibitors; hit rate 2.1% among 270,000; also: nearly all actives have a fitted effect of over 55% in size
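Using a mix of unlabeled (15 uM) and Alexa 594-labeled (0.24 uM) tau K18 P301L, heparin-triggered fibrillization over 6 hr at 37 C was scored by ThT fluorescence.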
HPGD inh: blocks human HPGD enzyme activity | purified HPGD, NADH fluorescence kinetic, PGE2 substrate | Potency, µM, for inactives: top-dose activity change, negative = inhibition, most hits filed as inhibitors | hit rate 4.3% among 150,000 | AID 894; active = well fitted inhibition curve with a large enough effect, not every such curve was filed as active; inconclusive = small, poorly fitted or top-dose-only effect, or another doubt; inactive = no such curve, though single readings can be large or run the other way
Target sequence (P15428 whole entry, looked up): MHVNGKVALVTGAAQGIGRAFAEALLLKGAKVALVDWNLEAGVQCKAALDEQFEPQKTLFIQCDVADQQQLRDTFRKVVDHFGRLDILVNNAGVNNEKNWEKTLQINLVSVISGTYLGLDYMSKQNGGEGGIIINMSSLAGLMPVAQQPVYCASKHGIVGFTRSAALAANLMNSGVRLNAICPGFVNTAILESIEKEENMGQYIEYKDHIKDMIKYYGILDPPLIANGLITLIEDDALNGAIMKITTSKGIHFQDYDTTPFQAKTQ
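NADH formation kinetics: reaction with 30 uM PGE2 and 1 mM NAD+ (final), 20 nM enzyme, Tris-HCl pH 8 with Tween 20, after 15 min compound preincubation at room temperature. Fluorescence change, last versus first of five reads.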
* = called active by the depositor; ? = inconclusive; / = no result given; ! = not confirmed by another sample; [ ] = another dose, or the depositor's remark. Unless noted, calls follow the shape of the dose curve; as a rule, active = well fitted curve in the direction sought with a large enough effect; inconclusive = small, poorly fitted or top-dose-only effect, or another doubt; inactive = no such curve, though single readings can be large; an effect the other way counts as inactive or inconclusive. Unless noted, % is scaled to controls: 0 for no effect and ±100 for the full control effect; potency is read from the fitted curve at half-maximal effect.

SMILES | JMJD2E inh | ALDH1A1 block | Tau fluor cs | Tau FP inhib | Tau fibril ThT | HPGD inh
COc1ccc(O)c(C(=O)c2cc(C#N)c(=O)n(CC3CCCO3)c2)c1 (stereo unspecified) | -18.0% | 25.1µM* | -10.0% | -3.0% | -17.8% | -28.4%
CC1(C)COC(/C=C/c2cccc([N+](=O)[O-])c2)=N1 | 0.7% | 14.1µM* | -8.3% | 3.1% | -2.8% | /
O=C(/C=C\NCC(=O)c1ccccc1)c1ccc(F)cc1 | -8.4% | 20µM* | -10.0% | -0.1% | ? | -20.8%
CC(=O)Nc1ccc(NC(=O)C(C)OC(=O)c2ccccc2NS(=O)(=O)c2cccs2)cc1 (stereo unspecified) | -23.9% | / | ? | ? | -3.2% | /
CN(C)CCCn1cc(C2=C(c3c[nH]c4ccccc34)C(=O)NC2=O)c2ccccc21 | -16.1% | -11.7% | 20µM*[quencher] | 2.3% | 12.6µM* | -19.9%
CCOC(=O)c1cccc(NC(=O)CCS(=O)(=O)c2cccs2)c1 | 3.8% | 20µM* | -1.2% | -4.3% | -6.2% | -9.2%
O=C(Nc1ccc(OCC(=O)N2CCOCC2)cc1)Nc1cccc(Cl)c1 | 1.2% | 1.1% | ? | 9.2% | -6.9% | /
Clc1cccc(CSc2ccc(-c3ccco3)nn2)c1 | -22.5% | 25.1µM* | -17.7% | 3.4% | ? | /
O=C1c2ccccc2C(Nc2ccc3c(c2)OCO3)N1Cc1ccc2c(c1)OCO2 (stereo unspecified) | 8.7% | ? | ? | 9.5% | ? | ?
COC(=O)c1ccccc1NC(=O)c1ccc(Cn2cc(Cl)cn2)o1 | ? | -1.8% | -4.8% | -4.4% | -3.6% | -12.0%
COc1cc(CNc2ccc(N3CCCC3)cc2)ccc1OCc1ccccc1F | -3.3% | 2.9% | 6.0% | 1.4% | 3.9% | -25.6%
COc1ccc(OCCC(=O)OCC(=O)NC2CCCCCCC2)cc1 | -21.3% | 15.8µM* | -8.5% | 12.3% | -8.4% | /
COc1cccc(-c2nc(SCC(=O)NC3CCCC3)c(-c3ccccc3)[nH]2)c1 | / | / | 25.1µM*[quencher] | ? | -14.8% | /
O=C1NCCC/C1=N/Nc1ccc(F)cc1 | -14.3% | 12.6µM* | -1.7% | 2.9% | -3.9% | /
Cc1cc(C)cc(N2C(=O)CC(Sc3nnnn3-c3ccccc3)C2=O)c1 (stereo unspecified) | -7.5% | 14.1µM* | -13.3% | -3.7% | ? | ?
O=C(CSc1nnc(-c2cccs2)o1)N1CCOCC1 | 2.0% | -3.9% | 7.1% | -4.2% | 13.6% | -20.6%
Cc1cccc(NC(=S)NCc2cccs2)c1 | -1.3% | -1.7% | -6.1% | -2.5% | -1.8% | /
COc1ccccc1NC(=O)c1c(NCc2ccc(OC)c(OC)c2OC)sc2c1CCCC2 | / | / | ? | 2.3% | ? | /
O=C(CC(Nc1ccc(F)cc1)C(=O)OCC(=O)c1cccs1)c1ccccc1 (stereo unspecified) | -5.4% | 11.2µM* | -21.5% | 7.0% | ? | -14.7%
CC/C(=C/c1sc2ccccc2[n+]1CC)SC | -3.2% | -14.3% | -7.2% | 3.4% | -15.2% | -6.4%
C/C(=N/Nc1cc(-c2ccccc2)nc(-c2ccccc2)n1)c1ccc(O)cc1 | ? | ? | 7.08µM*[quencher] | ? | ? | ?
O=C(Cn1c2c(sc1=O)C1c3ccccc3OCC1CS2)Nc1ccc(Cl)c(Cl)c1 (stereo unspecified) | 4.0% | 25.1µM* | ? | -11.8% | -14.3% | -15.2%
Cc1cc(-c2ccccc2)nc(N/N=C/c2ccc([N+](=O)[O-])cc2)n1 | -4.7% | 9.4% | ? | -12.4% | 7.08µM* | -9.2%
Oc1[nH]c2ccccc2c1N=NC(=S)NCC1CCCO1 (stereo unspecified) | -8.6% | 11.2% | 0.3% | 1.7% | 0.0% | ?
Cc1oc(-c2nc3ccccc3n2C)cc1C(=O)c1ccccc1 | -10.4% | ? | -7.1% | ? | ? | 35.5µM*
SMILES | JMJD2E inh | ALDH1A1 block | Tau fluor cs | Tau FP inhib | Tau fibril ThT | HPGD inh
O=C(CC(c1ccccc1)c1ccccc1O)NCc1ccccc1Cl (stereo unspecified) | -0.7% | -3.8% | -6.1% | -2.2% | -0.1% | 15.8µM*
COc1c(Cl)cnn(-c2ccc(C)cc2)c1=O | 4.0% | ? | -13.2% | -3.2% | -8.4% | -13.2%
S=P(c1ccc(N2CCOCC2)cc1N1CCOCC1)(N1CCOCC1)N1CCOCC1 | 3.9% | 28.2µM* | 0.1% | -5.8% | -2.0% | 25.1µM*
COC(=O)CNC(=O)C(Cc1ccccc1)NS(=O)(=O)c1ccc2c(c1)c(=O)n(C)c(=O)n2C (stereo unspecified) | ? | -6.3% | -1.2% | 0.1% | -3.0% | /
O=C(O)Cn1c(O)c(C=Nc2ccccc2)sc1=S | 4.3% | 28.2µM*! | 19.4% | 7.9% | ? | ?
N#Cc1c(N)sc2c1CCN(CCc1ccccc1)C2 | ? | ? | -13.1% | ? | ? | -29.9%
CSc1nc(N)nc(SCC(=O)Nc2cccc(F)c2)c1C#N | 1.8% | 9.4% | -9.2% | 3.7% | -11.2% | 20µM*
Cc1cccc(N2C(=O)CC(Sc3nnc(C)s3)C2=O)c1 (stereo unspecified) | -2.8% | 2.82µM* | -12.1% | -5.3% | ? | 25.1µM*
CCOC(=O)/C(=N/Nc1ccccc1)c1csc(Nc2ccccc2)n1 | -10.1% | 9.0% | 7.08µM*[quencher] | ? | ? | -5.6%
Cc1ccc(S(=O)(=O)Nc2ccc3nc(-c4ccc(F)cc4)oc3c2)cc1 | / | / | ? | ? | 9.0% | /
O=C(Nc1cc(F)ccc1F)C1CCN(c2nc3ccccc3n3cccc23)CC1 | / | / | -21.4% | 6.6% | ? | /
CCOC(=O)c1ccc(NC(=O)CSc2nc3ccccc3c(=O)n2CCC(=O)NC2CCCCC2)cc1 | / | / | 1.2% | -15.6% | 17.0% | /
Cc1cc(N(C)C)ccc1N=Nc1ccc2ncccc2c1 | -24.7% | -11.1% | ? | 11.0% | 0.501µM* | /
CCc1nnc2c3ccccc3nc(N3CCN(c4cc(Cl)ccc4C)CC3)n12 | / | / | 7.6% | -4.9% | -5.8% | /
COc1cc(C)c(CC/C(C)=C/C=C/C(C)=O)c(C)c1C | -9.1% | ? | -14.8% | -8.6% | ? | -17.6%
O=S(=O)(Cc1ccccc1)N1CCCCC1 | -11.2% | -3.7% | -12.4% | -2.7% | -10.8% | 31.6µM*
Cc1ccc(C(NC(=O)N2CCCCC2)=C(Cl)Cl)cc1F | 6.3% | 0.112µM* | 4.0% | -2.3% | -6.0% | -14.1%
Cn1nnnc1SCC(=O)c1ccc2c(c1)OCCO2 | 3.7% | ? | -12.5% | 2.9% | -4.0% | /
CCOc1ccc2c(c1)n([O-])c1c([n+]2=O)CCCC1 | ? | ? | -22.1% | ? | 20µM* | ?
CC(C)c1ccc(Nc2ncnc3c2c(-c2ccccc2)cn3-c2ccccc2)cc1 | / | / | 1.2% | -13.1% | -8.8% | /
CC1=C(c2ccc(C(C)C)cc2)S(=O)(=O)NC1=NCc1ccc(OC(C)C)cc1 | / | / | -5.6% | -1.6% | -4.5% | /
O=C(COc1ncnc2ccccc12)NCCC1=CCCCC1 | 1.2% | 1.6% | 3.2% | 2.6% | 7.5% | -7.7%
COc1ccc2c(c1)CC(C1(O)C(=O)Nc3ccccc31)C2=O (stereo unspecified) | 4.1% | 31.6µM* | -5.4% | -0.4% | -4.9% | -0.9%
c1cc(N2CCCC2)ccc1C(c1nnnn1C1CCCCC1)N1CCOCC1 (stereo unspecified) | ? | 25.1µM* | ? | 0.2% | ? | /
